Only some compounds are listed: those with a hit (about 21% of all), similar ones and a draw of the others.
Pf growth 48h: P. falciparum growth inhibition at 48 hours (one generation) | P. falciparum luciferase growth in erythrocytes, 48 h | Potency, µM (highest dose often 28.7 µM), for inactives: top-dose activity change, negative = inhibition, usual class: inhibitors | hit rate 5.9% among 310,000; also: potency is read from the fitted curve at half-maximal effect; % is scaled to controls: 0 for no effect and ±100 for the full control effect
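Luminescence readout; reporter = integrated firefly luciferase in P. falciparum. RBC culture at 2% hematocrit, 0.1% parasitemia final, 37 C/5% CO2; decreased signal taken as growth inhibition.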
Pf growth 96h: P. falciparum growth inhibition at 96 hours | P. falciparum luciferase reporter growth, 96 h | Potency, µM (top dose mostly 28.7 µM), for inactives: top-dose activity change, negative = inhibition, usual class: inhibitors | hit rate 6.9% among 320,000; also: potency is read from the fitted curve at half-maximal effect; % is scaled to controls: 0 for no effect and ±100 for the full control effect
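Readout is luminescence from an integrated firefly luciferase in P. falciparum. Red cells, 2% hematocrit and 0.05% parasitemia final, were cultured with compound through two parasite generations (96 hours) at 37 C, 5% CO2.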
CHX counter: counter-screen hit for Shiga toxin inhibitors, cycloheximide | cell reporter, cycloheximide protein synthesis inhibition counterscreen | max response, % | hit rate 12% among 300,000 | AID 2314; in the data active = max response mostly above about 13%, no sharp cut-off; inactive = mostly below about 14%; also: read at 38.3 µM for the half of the compounds with a filed dose; 0% is about no effect
NS1 function inh: inhibitors of influenza NS1 protein function; Potency, µM (series often up to 46.1 µM), inactives show at the highest dose activity, positive = more growth; hit rate 0.4% among 270,000; calls by dose curve; also: potency is read from the fitted curve at half-maximal effect; actives are rising curves; nearly all actives have a fitted effect of over 50% in size
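Recovery from NS1-induced slow growth read by OD600 in budding yeast switched to galactose assay medium (pH 6.0, -URA) at 1:100 dilution. Compound 23 nl per well; the matching strain lacking NS1 serves as control.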
Shiga inhibitor: Shiga toxin inhibition | Vero cells, Shiga toxin protein synthesis inhibition reporter | inhibition, % at 38.7 µM | hit rate 9.2% among 290,000 | AID 2315; in the data active = inhibition mostly above about 28%, no sharp cut-off; inactive = mostly below about 43%; also: 0% is about no effect
SARS PLpro yeast: SARS-CoV PLP inhibition in yeast. Potency, µM (series often up to 32.9 µM), for inactives: at the highest dose activity, positive = growth rescue, most hits filed as activators. hit rate 0.19% among 330,000. S. cerevisiae expressing SARS-CoV PLpro, growth rescue; calls by dose curve; also: potency is read from the fitted curve at half-maximal effect; 0% is about no effect; nearly all actives have a fitted effect of over 55% in size
The depositor's hits bear a star; [ ] = another dose, or the depositor's remark. Unless noted, calls follow the shape of the dose curve; as a rule, active = well fitted inhibition curve with a large enough effect; inconclusive = small, poorly fitted or top-dose-only effect, or another doubt; inactive = no such curve, though single readings can be large or run the other way.

Screening CC(=O)Nc1ccc2oc(C)nc2c1 returned Pf growth 48h inconclusive, Pf growth 96h 6%, CHX counter -1, NS1 function inh 0%, Shiga inhibitor 6 and SARS PLpro yeast -1%.
For COc1ccc(C(=O)/C=C/c2ccccc2)c(O)c1 the results were Pf growth 48h 34%, Pf growth 96h 53%, CHX counter 70*, NS1 function inh -14%, Shiga inhibitor 54* and SARS PLpro yeast -14%.
Cc1c(C)c2ccc(OCC(=O)N3CCC(C(=O)O)(c4ccccc4)CC3)c(C)c2oc1=O was read as Pf growth 48h -1%, Pf growth 96h -1%, CHX counter -2, NS1 function inh inconclusive, Shiga inhibitor -5 and SARS PLpro yeast 4%.
For COc1ccc(/C=N/N(C)C2=NS(=O)(=O)c3ccccc32)cc1 the results were Pf growth 96h 12µM*, CHX counter -6, NS1 function inh -2%, Shiga inhibitor -4 and SARS PLpro yeast 0%.
Screening CS(=O)(=O)NCCSc1nnnn1-c1ccccc1 returned Pf growth 48h 22%, Pf growth 96h 46%, CHX counter -1, NS1 function inh -2%[9.22 µM], Shiga inhibitor 1 and SARS PLpro yeast -1%.
O=c1cc(N2CCCCC2)c(-c2ccccc2)nn1Cc1ccc(Cl)cc1Cl was read as Pf growth 48h 2.1µM*, Pf growth 96h inconclusive, CHX counter 6, NS1 function inh -30%, Shiga inhibitor 8 and SARS PLpro yeast -18%.
Screening O=C(CC1C(=O)N(c2ccccc2)C(=O)N1C1CCCCC1)Nc1ccccc1 (stereo not given) returned Pf growth 48h inconclusive, Pf growth 96h 0%, CHX counter 4, NS1 function inh -13%, Shiga inhibitor -5 and SARS PLpro yeast 3%.
Screening Nn1c(SCC(=O)N2CCCc3ccccc32)nnc1-c1ccc(Cl)cc1 returned Pf growth 48h 0%, Pf growth 96h 12µM*, CHX counter -2, NS1 function inh 11%, Shiga inhibitor 15 and SARS PLpro yeast 2%.
CC(C)(C)c1ccc(C(=O)N2CCCCCC2=O)cc1 was read as Pf growth 48h 5.2µM*, Pf growth 96h 6%, CHX counter -7, NS1 function inh 0%, Shiga inhibitor -11 and SARS PLpro yeast 9%.
CC(C)(C)OC(=O)N[C@H](Cc1ccccc1)C(=O)N1CCC[C@@H]1C(=O)O was read as Pf growth 48h 5%, Pf growth 96h 31%, CHX counter 3, NS1 function inh 4%, Shiga inhibitor -9 and SARS PLpro yeast 1%.
Cn1c(=O)c2c(-c3cccc(F)c3)c3c(nc2n(C)c1=O)-c1ccccc1C3O (stereo not given) was read as Pf growth 48h 3%, Pf growth 96h 58%, CHX counter -5, NS1 function inh 10%, Shiga inhibitor -14 and SARS PLpro yeast 2%.
`Cc1ccc(Oc2cc(NN3CCCCC3)c([N+](=O)[O-])cc2[N+](=O)[O-])c([N+](=O)[O-])c1` gave Pf growth 48h -6%, Pf growth 96h inconclusive, CHX counter -3, NS1 function inh -1%, Shiga inhibitor 5 and SARS PLpro yeast 7%.
Screening Cc1cccc(NC(=O)N2CCc3ccccc3C2)c1C returned Pf growth 48h -2%, Pf growth 96h 30%, CHX counter 29*, NS1 function inh -12%, Shiga inhibitor 39* and SARS PLpro yeast -3%.
O=C(Nc1nc2c(Br)cccc2s1)C1CC1 was read as Pf growth 48h 34%, Pf growth 96h 53%, CHX counter 18*, NS1 function inh -100%, Shiga inhibitor 11 and SARS PLpro yeast -33%.
`CCOc1cc(/C=C2/COc3ccccc3C2=O)ccc1OCC(=O)N(C)C` gave Pf growth 48h 1%, Pf growth 96h inconclusive, CHX counter 22, Shiga inhibitor -6 and SARS PLpro yeast -5%.
Screening COc1ccc(NC(=O)CN2C(=O)c3ccccc3Sc3ccc(C(=O)N4CCOCC4)cc32)c(OC)c1 returned Pf growth 48h 10µM*, Pf growth 96h -14%, CHX counter 1, Shiga inhibitor -10 and SARS PLpro yeast -4%.
`CC(C(=O)N1CCN(C(=O)c2ccco2)CC1)N1C(=O)NC2(CCCCC2C)C1=O` (stereo not given) gave Pf growth 48h -5%, Pf growth 96h -22% and SARS PLpro yeast 2%.
O=C(NC(=O)c1ccccc1O)c1ccc(C(F)(F)F)cc1 was read as Pf growth 48h inconclusive, Pf growth 96h 2.3µM*, CHX counter 14, NS1 function inh 6%, Shiga inhibitor 82 and SARS PLpro yeast -4%.
For O=C(Cc1cccs1)Nc1cccc(C(=O)Nc2ccc(C(=O)O)cc2)c1 the results were Pf growth 48h -13%, Pf growth 96h 0%, CHX counter -2, NS1 function inh 2%, Shiga inhibitor -5 and SARS PLpro yeast 0%.
Screening COc1cc(OC)cc(-c2c(-c3cccs3)c3cc(-c4ccc5c(c4)OCCO5)ccc3n2C)c1 returned Pf growth 48h 6.6µM*, Pf growth 96h inconclusive and SARS PLpro yeast -1%.
For Cc1ccc(NC(=O)c2cccc(C(=O)OC(C)C)n2)c(Br)c1 the results were Pf growth 48h 10%, Pf growth 96h inconclusive, CHX counter 23*, Shiga inhibitor 75* and SARS PLpro yeast -1%.
For CCOC(=O)CN/C=C(\C#N)c1ccccc1 the results were Pf growth 48h -18%, Pf growth 96h 12%, CHX counter 8, NS1 function inh -1%, Shiga inhibitor -57 and SARS PLpro yeast 7%.
For CN(CC(=O)Nc1ccccc1Cl)C(=O)COC(=O)C1=COCCO1 the results were Pf growth 48h 9%, Pf growth 96h 52% and SARS PLpro yeast -15%.
CCCN(CCC)Cc1c(C(=O)N/N=C/c2c[nH]c3ccccc23)nnn1-c1nonc1N was read as Pf growth 48h 5%, Pf growth 96h 9.3µM*, CHX counter -4, NS1 function inh -16%, Shiga inhibitor -16 and SARS PLpro yeast -3%.
Cn1nnnc1SCC(=O)c1ccco1 was read as Pf growth 96h 30%, CHX counter 19, NS1 function inh 3%, Shiga inhibitor -6 and SARS PLpro yeast 4%.
`NC(=O)NC(=O)COC(=O)c1cccc(NS(=O)(=O)/C=C/c2ccccc2)c1` gave Pf growth 48h -10%, Pf growth 96h 6%, CHX counter -2, NS1 function inh 3%, Shiga inhibitor -10 and SARS PLpro yeast -1%.
For COc1ccccc1CNC(=O)COC(=O)c1cccnc1SCC(=O)NCc1ccccc1OC the results were Pf growth 48h 16%, Pf growth 96h 0%, CHX counter 29*, Shiga inhibitor 68* and SARS PLpro yeast 0%.
For N=c1c(C(=O)NC2CCCCC2)cc2c(=O)n3ccccc3nc2n1Cc1ccco1 the results were Pf growth 48h 3.7µM*, Pf growth 96h 13%, CHX counter -4, NS1 function inh 2%, Shiga inhibitor 6 and SARS PLpro yeast 0%.

Compound activity deposited in PubChem BioAssay by National Center for Advancing Translational Sciences (NCATS).
